{"source": "the supplement of paper PMC10849652", "note": "Of roughly 7,900 targets only a part is listed; those with a hit were picked by preference. About 0.6% of all pairs of compound and target were hits. Values without a mark were called inactive.", "data": [{"compound": "Cc1ccc(NC(=O)c2ccc(CN3CC[C@H](N(C)C)C3)c(C(F)(F)F)c2)cc1Nc1nccc(-c2cncnc2)n1 [bafetinib]", "experiment": "log2 fold change, soluble protein after heating vs DMSO (PISA); higher = thermal stabilisation; K562 cells, 10 uM, 30 min; active = over 0.2 and 3.5 SD of the protein, either way, in both replicates (recomputed)", "outline": "(§1)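 Soluble protein was defined as the supernatant after 21,000xg for 90 min. It came from K562 cells at 2×10^6 cells/mL given 10 μM compound for 30 min, heated in aliquots for 3 min across 48°C-58°C, pooled, and extracted in PBS with 0.5% NP-40 at 4°C, and was quantified by TMTpro 16plex LC-MS/MS with equalised channel sums. Thermal stability against control samples, from duplicates, is reported as log2 fold change.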", "values": [{"target": "IKZF1 isoform 2 (UniProt Q13422)", "sequence (Q13422 whole entry, looked up)": "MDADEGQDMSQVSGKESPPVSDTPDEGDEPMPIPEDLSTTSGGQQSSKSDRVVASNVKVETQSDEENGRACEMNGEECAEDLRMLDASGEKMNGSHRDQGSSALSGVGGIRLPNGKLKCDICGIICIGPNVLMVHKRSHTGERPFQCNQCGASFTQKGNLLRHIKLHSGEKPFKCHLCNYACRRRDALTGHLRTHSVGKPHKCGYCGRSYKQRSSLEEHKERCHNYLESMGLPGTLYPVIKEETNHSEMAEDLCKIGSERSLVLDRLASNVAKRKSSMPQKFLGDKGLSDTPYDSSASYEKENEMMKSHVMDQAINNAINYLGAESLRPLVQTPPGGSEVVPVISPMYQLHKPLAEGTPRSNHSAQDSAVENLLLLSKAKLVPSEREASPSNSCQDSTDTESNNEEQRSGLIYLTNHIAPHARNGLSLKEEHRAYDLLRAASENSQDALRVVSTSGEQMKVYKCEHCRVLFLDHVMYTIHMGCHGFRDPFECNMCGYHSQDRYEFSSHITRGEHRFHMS", "log2 fold change": -0.217}, {"target": "ILF3 (UniProt Q12906)", "sequence (Q12906 whole entry, looked up)": "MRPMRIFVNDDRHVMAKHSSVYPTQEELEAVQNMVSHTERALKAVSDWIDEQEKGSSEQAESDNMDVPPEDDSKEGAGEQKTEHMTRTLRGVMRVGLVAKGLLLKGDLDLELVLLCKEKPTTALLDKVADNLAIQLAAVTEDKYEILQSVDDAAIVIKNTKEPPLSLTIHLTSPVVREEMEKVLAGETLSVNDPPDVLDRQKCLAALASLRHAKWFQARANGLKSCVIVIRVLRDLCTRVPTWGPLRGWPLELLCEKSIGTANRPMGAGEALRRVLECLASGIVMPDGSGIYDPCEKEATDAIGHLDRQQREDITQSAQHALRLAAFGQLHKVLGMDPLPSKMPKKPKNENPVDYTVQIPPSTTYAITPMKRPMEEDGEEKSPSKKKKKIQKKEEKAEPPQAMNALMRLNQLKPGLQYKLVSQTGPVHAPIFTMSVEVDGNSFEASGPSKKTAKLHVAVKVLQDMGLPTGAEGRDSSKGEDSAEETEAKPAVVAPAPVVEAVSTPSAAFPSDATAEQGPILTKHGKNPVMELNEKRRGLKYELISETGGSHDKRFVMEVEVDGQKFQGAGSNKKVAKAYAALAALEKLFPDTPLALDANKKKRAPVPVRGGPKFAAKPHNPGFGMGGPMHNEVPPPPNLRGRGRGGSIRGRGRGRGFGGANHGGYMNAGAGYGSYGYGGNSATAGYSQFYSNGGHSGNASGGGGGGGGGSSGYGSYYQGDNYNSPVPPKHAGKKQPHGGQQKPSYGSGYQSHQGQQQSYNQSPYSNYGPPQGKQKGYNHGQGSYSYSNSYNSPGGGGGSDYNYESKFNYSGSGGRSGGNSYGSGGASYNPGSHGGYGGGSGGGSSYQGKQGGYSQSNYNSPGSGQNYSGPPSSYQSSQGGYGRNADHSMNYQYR", "log2 fold change": 0.084}, {"target": "MFAP3 (UniProt P55082)", "log2 fold change": -0.385}, {"target": "MAP4K2 (UniProt Q12851)", "sequence (Q12851 whole entry, looked up)": "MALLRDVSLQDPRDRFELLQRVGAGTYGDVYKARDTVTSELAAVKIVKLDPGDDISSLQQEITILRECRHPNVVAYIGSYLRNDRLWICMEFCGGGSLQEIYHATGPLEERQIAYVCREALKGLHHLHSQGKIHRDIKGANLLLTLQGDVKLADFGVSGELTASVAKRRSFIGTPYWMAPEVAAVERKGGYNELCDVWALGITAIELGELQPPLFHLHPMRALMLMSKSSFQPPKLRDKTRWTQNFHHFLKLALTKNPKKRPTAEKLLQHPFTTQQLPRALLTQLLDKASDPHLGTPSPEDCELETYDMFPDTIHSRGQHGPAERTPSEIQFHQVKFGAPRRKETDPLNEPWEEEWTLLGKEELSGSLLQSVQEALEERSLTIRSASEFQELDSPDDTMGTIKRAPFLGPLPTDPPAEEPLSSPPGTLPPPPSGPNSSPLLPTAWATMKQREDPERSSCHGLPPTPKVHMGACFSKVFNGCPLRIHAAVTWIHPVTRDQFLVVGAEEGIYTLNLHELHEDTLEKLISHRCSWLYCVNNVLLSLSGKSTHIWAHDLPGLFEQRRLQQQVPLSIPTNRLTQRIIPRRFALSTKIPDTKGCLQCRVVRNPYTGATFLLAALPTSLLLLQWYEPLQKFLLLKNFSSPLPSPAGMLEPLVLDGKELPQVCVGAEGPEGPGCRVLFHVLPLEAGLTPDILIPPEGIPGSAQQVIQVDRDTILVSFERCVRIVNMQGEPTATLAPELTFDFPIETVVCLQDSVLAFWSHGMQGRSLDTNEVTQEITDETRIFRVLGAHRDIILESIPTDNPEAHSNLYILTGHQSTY", "log2 fold change": -0.116}, {"target": "LOX (UniProt P28300)", "sequence (P28300 whole entry, looked up)": "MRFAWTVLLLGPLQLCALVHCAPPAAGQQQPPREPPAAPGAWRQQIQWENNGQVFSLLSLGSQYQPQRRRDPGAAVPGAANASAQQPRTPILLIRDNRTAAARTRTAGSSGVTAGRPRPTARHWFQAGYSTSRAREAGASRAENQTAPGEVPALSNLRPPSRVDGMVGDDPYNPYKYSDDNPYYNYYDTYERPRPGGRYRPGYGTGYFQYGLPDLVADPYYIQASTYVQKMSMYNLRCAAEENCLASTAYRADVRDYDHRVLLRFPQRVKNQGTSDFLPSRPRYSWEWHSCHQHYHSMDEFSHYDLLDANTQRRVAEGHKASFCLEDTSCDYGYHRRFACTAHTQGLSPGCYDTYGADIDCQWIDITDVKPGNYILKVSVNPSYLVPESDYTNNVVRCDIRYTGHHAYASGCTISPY", "log2 fold change": "-0.734 (active)"}, {"target": "LRFN1 (UniProt Q9P244)", "log2 fold change": -0.017}, {"target": "INTS5 (UniProt Q6P9B9)", "sequence (Q6P9B9 whole entry, looked up)": "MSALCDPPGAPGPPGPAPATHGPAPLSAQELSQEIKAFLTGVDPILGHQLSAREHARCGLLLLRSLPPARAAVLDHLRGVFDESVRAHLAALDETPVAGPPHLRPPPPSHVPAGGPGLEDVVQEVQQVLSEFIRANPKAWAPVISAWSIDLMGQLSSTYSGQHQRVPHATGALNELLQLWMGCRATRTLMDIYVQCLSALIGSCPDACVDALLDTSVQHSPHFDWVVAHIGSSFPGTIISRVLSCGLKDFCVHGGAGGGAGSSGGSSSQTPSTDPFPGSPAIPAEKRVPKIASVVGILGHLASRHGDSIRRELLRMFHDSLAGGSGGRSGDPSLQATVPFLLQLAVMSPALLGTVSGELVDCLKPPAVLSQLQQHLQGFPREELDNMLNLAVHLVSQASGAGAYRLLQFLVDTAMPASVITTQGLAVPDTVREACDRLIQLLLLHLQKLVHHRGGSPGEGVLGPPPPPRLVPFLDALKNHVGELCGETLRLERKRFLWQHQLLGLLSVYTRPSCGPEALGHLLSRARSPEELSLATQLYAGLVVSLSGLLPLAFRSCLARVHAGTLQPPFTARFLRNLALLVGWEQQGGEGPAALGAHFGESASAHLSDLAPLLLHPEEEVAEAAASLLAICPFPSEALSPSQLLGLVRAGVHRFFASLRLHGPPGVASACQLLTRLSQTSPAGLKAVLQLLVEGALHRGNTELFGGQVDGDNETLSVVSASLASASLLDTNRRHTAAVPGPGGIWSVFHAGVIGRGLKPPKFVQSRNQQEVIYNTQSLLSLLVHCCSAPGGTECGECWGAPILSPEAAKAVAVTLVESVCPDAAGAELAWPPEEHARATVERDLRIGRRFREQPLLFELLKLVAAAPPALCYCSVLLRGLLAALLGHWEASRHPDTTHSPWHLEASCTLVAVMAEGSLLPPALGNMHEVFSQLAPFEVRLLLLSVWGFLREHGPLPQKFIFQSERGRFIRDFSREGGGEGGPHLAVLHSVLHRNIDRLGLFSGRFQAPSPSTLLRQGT", "log2 fold change": -0.035}, {"target": "MAP4 isoform 5 (UniProt P27816)", "sequence (P27816 whole entry, looked up)": "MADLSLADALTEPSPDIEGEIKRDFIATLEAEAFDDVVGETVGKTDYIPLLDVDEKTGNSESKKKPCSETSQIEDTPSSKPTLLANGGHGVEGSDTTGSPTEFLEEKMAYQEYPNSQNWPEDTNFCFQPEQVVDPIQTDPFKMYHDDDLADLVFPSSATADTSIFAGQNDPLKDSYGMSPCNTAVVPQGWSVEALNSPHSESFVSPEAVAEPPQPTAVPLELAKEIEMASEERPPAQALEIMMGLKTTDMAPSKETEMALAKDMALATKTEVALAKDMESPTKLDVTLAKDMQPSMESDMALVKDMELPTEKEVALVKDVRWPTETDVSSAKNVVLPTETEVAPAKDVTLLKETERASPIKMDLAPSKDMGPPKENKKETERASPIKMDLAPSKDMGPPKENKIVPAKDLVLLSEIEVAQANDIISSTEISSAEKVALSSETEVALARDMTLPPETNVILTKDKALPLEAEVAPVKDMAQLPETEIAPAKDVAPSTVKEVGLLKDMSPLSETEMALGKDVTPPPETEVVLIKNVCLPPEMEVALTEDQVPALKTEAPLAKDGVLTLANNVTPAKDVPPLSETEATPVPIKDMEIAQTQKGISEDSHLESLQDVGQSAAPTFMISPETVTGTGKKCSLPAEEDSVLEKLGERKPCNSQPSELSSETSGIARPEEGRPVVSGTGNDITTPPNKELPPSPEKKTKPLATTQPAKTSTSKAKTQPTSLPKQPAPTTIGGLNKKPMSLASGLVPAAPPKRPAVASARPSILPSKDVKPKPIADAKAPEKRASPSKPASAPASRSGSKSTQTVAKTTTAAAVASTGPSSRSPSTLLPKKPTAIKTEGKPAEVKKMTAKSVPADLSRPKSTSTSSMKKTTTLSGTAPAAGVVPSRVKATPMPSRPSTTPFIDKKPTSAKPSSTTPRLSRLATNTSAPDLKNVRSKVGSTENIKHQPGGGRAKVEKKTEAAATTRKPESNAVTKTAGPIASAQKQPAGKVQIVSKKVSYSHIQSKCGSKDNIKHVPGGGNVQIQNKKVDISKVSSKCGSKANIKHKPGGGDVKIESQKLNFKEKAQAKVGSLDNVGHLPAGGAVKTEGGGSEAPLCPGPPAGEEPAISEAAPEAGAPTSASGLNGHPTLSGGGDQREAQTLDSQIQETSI", "log2 fold change": -0.028}, {"target": "LDLRAP1 (UniProt Q5SW96)", "log2 fold change": -0.011}, {"target": "MARCHF3 (UniProt Q86UD3)", "sequence (Q86UD3 whole entry, looked up)": "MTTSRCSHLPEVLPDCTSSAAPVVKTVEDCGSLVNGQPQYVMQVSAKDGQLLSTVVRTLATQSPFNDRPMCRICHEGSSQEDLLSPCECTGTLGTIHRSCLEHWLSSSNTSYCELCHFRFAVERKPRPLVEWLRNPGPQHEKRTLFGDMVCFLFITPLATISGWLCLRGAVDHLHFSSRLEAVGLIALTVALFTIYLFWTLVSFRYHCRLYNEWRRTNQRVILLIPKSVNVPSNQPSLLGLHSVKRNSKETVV", "log2 fold change": 0.109}]}, {"compound": "Cc1cccc(CC(=O)N2CCc3c2ccc(-c2cn(C)c4ncnc(N)c24)c3F)n1", "experiment": "log2 fold change, soluble protein after heating vs DMSO (PISA); higher = thermal stabilisation; K562 cells, 10 uM, 30 min; active = over 0.2 and 3.5 SD of the protein, either way, in both replicates (recomputed)", "outline": "as §1", "values": [{"target": "MAPK11 (UniProt Q15759)", "log2 fold change": -0.116}, {"target": "LEPROT (UniProt O15243)", "log2 fold change": 0.03}, {"target": "MAPK7 (UniProt Q13164)", "log2 fold change": 0.034}, {"target": "MFSD12 isoform 3 (UniProt Q6NUT3)", "log2 fold change": 0.047}, {"target": "IKZF1 (UniProt R9R4D9)", "log2 fold change": -0.164}, {"target": "KMT5A (UniProt Q9NQR1)", "log2 fold change": -0.218}, {"target": "IGFBP3 isoform 2 (UniProt P17936)", "log2 fold change": 0.043}, {"target": "MED17 (UniProt Q9NVC6)", "log2 fold change": -0.033}, {"target": "LRRFIP1 isoform 4 (UniProt Q32MZ4)", "log2 fold change": -0.046}, {"target": "KIZ (UniProt Q2M2Z5)", "log2 fold change": 0.268}, {"target": "ITGA2B (UniProt P08514)", "log2 fold change": 0.256}]}, {"compound": "Cc1cn(-c2cc(NC(=O)c3ccc(C)c(Nc4nccc(-c5cccnc5)n4)c3)cc(C(F)(F)F)c2)cn1 [nilotinib]", "experiment": "log2 fold change, soluble protein after heating vs DMSO (PISA); higher = thermal stabilisation; K562 cells, 10 uM, 30 min; active = over 0.2 and 3.5 SD of the protein, either way, in both replicates (recomputed)", "outline": "as §1", "values": [{"target": "IKZF1 isoform 2 (UniProt Q13422)", "log2 fold change": 0.101}, {"target": "MAGED1 isoform 2 (UniProt Q9Y5V3)", "log2 fold change": -0.035}, {"target": "LYN isoform 2 (UniProt P07948)", "log2 fold change": -0.001}, {"target": "ILF3 (UniProt Q12906)", "log2 fold change": -0.065}, {"target": "MAP4K2 (UniProt Q12851)", "log2 fold change": -0.187}, {"target": "MAPRE3 isoform 2 (UniProt Q9UPY8)", "log2 fold change": -0.539}, {"target": "LOX (UniProt P28300)", "log2 fold change": -0.183}, {"target": "MED17 (UniProt Q9NVC6)", "log2 fold change": 0.069}, {"target": "LUM (UniProt P51884)", "log2 fold change": 0.449}, {"target": "MAP3K20 isoform 2 (UniProt Q9NYL2)", "log2 fold change": 0.098}, {"target": "INTS5 (UniProt Q6P9B9)", "log2 fold change": 0.146}, {"target": "MED29 (UniProt Q9NX70)", "log2 fold change": 0.017}, {"target": "MAP4K4 isoform 6 (UniProt O95819)", "log2 fold change": 0.047}, {"target": "MAP4 isoform 5 (UniProt P27816)", "log2 fold change": -0.181}, {"target": "ITGA2B (UniProt P08514)", "log2 fold change": -0.04}, {"target": "MARCHF3 (UniProt Q86UD3)", "log2 fold change": 0.156}]}]}
